Assay outcomes (PubChem BioAssay)
CBX7 AlphaScr: inhibitors of human CBX7 binding to H3K27me3 peptide | normalised signal (fraction of DMSO) (no concentration beside the values) | actives 1.1% (n = 66,000) | AID 1224903 | O95931 | AlphaScreen His6-CBX7 / biotin-H3K27me3 peptide binding; hits give low values; in the data active = normalised signal below about 0.5
Target sequence (O95931 whole entry, looked up): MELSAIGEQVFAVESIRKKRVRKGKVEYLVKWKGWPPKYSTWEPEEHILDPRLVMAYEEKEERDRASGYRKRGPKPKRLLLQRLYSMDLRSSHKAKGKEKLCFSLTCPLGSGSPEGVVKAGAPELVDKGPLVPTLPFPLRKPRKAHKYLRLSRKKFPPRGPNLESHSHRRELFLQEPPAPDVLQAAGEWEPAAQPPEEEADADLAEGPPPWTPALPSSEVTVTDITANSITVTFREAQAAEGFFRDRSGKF
Numbers without * were called inactive; ! = not active in a repeat. The entries come from a sample that favours hits as a whole.

Screening c1ccc(CN2CCC(NCCc3ccc4c(c3)OCO4)CC2)cc1 returned CBX7 AlphaScr 0.48*.
For Cc1ccc2c(c1)NC(=O)C(CC(=O)NCCN1CCCCCC1)O2 (stereo unspecified) the results were CBX7 AlphaScr 1.
Screening COc1ccc(-c2cn(-c3ccc(F)cc3)c(SCC(=O)Nc3cccc(Cl)c3)n2)cc1OC returned CBX7 AlphaScr 0.6.
Screening Cc1cc(N2CCc3ccccc3C2)n2nc(C)c(-c3ccc(Cl)cc3)c2n1 returned CBX7 AlphaScr 1.8.
Cc1cccc2nc(-c3ccsc3)c(Nc3ccc(C(C)C)cc3)n12 was read as CBX7 AlphaScr 0.81.
`O=c1[nH]c2ccc(S(=O)(=O)Nc3ccc(F)cc3)cc2[nH]1` gave CBX7 AlphaScr 1.
For O=S(=O)(c1ccc(Cl)cc1)c1nc(-c2ccccc2F)oc1N1CCCCC1 the results were CBX7 AlphaScr 0.6.
For O=C(CCN1C(=O)c2cccnc2C1=O)Nc1cccc(F)c1 the results were CBX7 AlphaScr 0.44*.
Screening Cc1ccccc1NC(=O)C(c1ccccc1)N1CC(=O)Nc2ccccc21 (stereo unspecified) returned CBX7 AlphaScr 1.1.
For COC(=O)c1c[nH]n2c(NC3CCCCC3)c(-c3ccc(F)cc3)nc12 the results were CBX7 AlphaScr 0.55.
For CCCn1cc(C2CC(=O)N(c3ccccc3C)C2=O)c2ccccc21 (stereo unspecified) the results were CBX7 AlphaScr 0.46*.
O=C(Nc1nnc(-c2ccccc2)o1)c1ccc(Br)cc1 was read as CBX7 AlphaScr 0.27*.
For COc1ccc(CCNC(=O)Cn2nc(-c3ccccc3)c3cc(Cl)ccc32)cc1OC the results were CBX7 AlphaScr 0.95.
Screening O=C(Nc1ccc2[nH]c(=O)[nH]c2c1)C1COc2ccccc2O1 (stereo unspecified) returned CBX7 AlphaScr 1.
`COc1ccccc1Nc1nc(-c2sc(N)nc2C)cs1` gave CBX7 AlphaScr 0.37*.
For Cc1ccc(N2C(=O)c3ccccc3C2Nc2ccc(C)cc2C)nc1 (stereo unspecified) the results were CBX7 AlphaScr 0.92.
Cc1cccc(N2C(=O)C3CCC(C)(C2=O)C3(C)C)c1 (stereo unspecified) was read as CBX7 AlphaScr 0.86.
CCCNC(=O)Cn1cnc2sc(C(=O)Nc3ccc(Oc4ccccc4)cc3)c(C)c2c1=O was read as CBX7 AlphaScr 1.
For COc1ccc(NC(=O)C(Cc2ccccc2)NS(=O)(=O)c2cccc3cccnc23)cc1 (stereo unspecified) the results were CBX7 AlphaScr 1.
`Cc1c(C(=O)O)oc2ccc(S(=O)(=O)N3CCCCC3)cc12` gave CBX7 AlphaScr 1.
For CCC(C)(C)C1CCc2oc3ccc(NS(=O)(=O)c4cccs4)cc3c2C1 (stereo unspecified) the results were CBX7 AlphaScr 0.42*.
`COc1ccc(C(=O)c2oc3ccccc3c2NC(=O)c2ccccc2C)cc1` gave CBX7 AlphaScr 1.3.
`CCOc1ccc2nc(N3CCCC(C(=O)N4CCC(C(N)=O)CC4)C3)sc2c1` (stereo unspecified) gave CBX7 AlphaScr 1.
For CN(C(=O)c1cnc(N2CCN(c3ccccn3)CC2)c2ccccc12)C1CCCCC1 the results were CBX7 AlphaScr 0.98.
`COc1ccc(NC(=O)[C@H](CCSC)N2Cc3ccccc3C2=O)cc1OC` gave CBX7 AlphaScr 0.77.
`CCc1ccc(CN(C(=O)COc2ccc(Cl)c(C)c2)C2CCS(=O)(=O)C2)cc1` (stereo unspecified) gave CBX7 AlphaScr 0.82.
`Cc1ccccc1Nc1c(-c2ccccn2)nc2ccccn12` gave CBX7 AlphaScr 0.13*.
Screening COc1cccc(Nc2nc(-c3ccc(-c4ccccc4)cc3)cs2)c1 returned CBX7 AlphaScr 0.63.
`CC1CCN(c2c(NCc3ccc(C(=O)NC4CCCC4)cc3)c(=O)c2=O)CC1` gave CBX7 AlphaScr 1.
`CCOc1ccc(-n2c(-c3ccccc3F)nc3c(cnn3-c3ccccc3)c2=O)cc1` gave CBX7 AlphaScr 0.54.
`COc1ccc(Nc2c(-c3ccccn3)nc3ccc(C)cn23)cc1` gave CBX7 AlphaScr 0.06*.
`COC(CNC(=O)C1CCN(Cc2nc(-c3ccccc3C)oc2C)CC1)OC` gave CBX7 AlphaScr 1.2.
`Cc1ccc(Nc2c(-c3ccc(N4CCOCC4)cc3)nc3ccccn23)cc1` gave CBX7 AlphaScr 1.1.
`COc1ccc(-c2csc(Nc3ccc(N)cc3)n2)cc1` gave CBX7 AlphaScr 0.41*.
CCOC(=O)N1CCN(C(=O)Cn2cnc3c(nnn3-c3ccc(OC)cc3)c2=O)CC1 was read as CBX7 AlphaScr 0.94.
`COc1ccc(Br)cc1CN(CCc1ccc2c(c1)OCO2)Cc1cccnc1` gave CBX7 AlphaScr 0.51.
CCOc1ccc2nc(N3CCC(C(=O)Nc4ccc(C)cc4)CC3)sc2c1 was read as CBX7 AlphaScr 0.98.
For CCCCN(C)S(=O)(=O)c1ccc(C(=O)Nc2c(C(=O)OCC)oc3ccccc23)cc1 the results were CBX7 AlphaScr 1.1.
Screening COc1cc(OC)cc(-c2nnc(NC(=O)c3ccc(S(=O)(=O)N4CCCC(C)C4)cc3)o2)c1 (stereo unspecified) returned CBX7 AlphaScr 1.1.
For O=C(CCNS(=O)(=O)c1ccc2c(c1)CCC(=O)N2)Nc1cccc(Cl)c1 the results were CBX7 AlphaScr 1.
`CC(C)Oc1ccc(C(=O)N(Cc2ccccc2)C2CCS(=O)(=O)C2)cc1` (stereo unspecified) gave CBX7 AlphaScr 0.93.
Screening COc1cccc(-n2nc(C(=O)Nc3cc(C)on3)c3ccccc3c2=O)c1 returned CBX7 AlphaScr 1.
